Reference: PubChem BioAssay AID1578 (Sanford-Burnham Center for Chemical Genomics, 2009)
Screen size: about 290,000 compounds; about 3,000 (1%) were called active. For the sample, actives were picked, then their nearest neighbours and some compounds at random. Unmarked numbers belong to inactive results. Rule as the data show it: active = inhibition mostly above about 36% (no sharp cut-off); inactive = mostly below about 34%.

Assay: NOD1 signaling inhibitors, primary screen, cell-based, luminescence, uHTS (AID 1578);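 also: HEK-293T reporter cells stimulated with the NOD1 agonist gamma-tri-DAP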
Details: NOD1-driven NF-kB luciferase reporter cells, at 4 µM, hits give high values

SMILES | inhibition
CN(CC(=O)Nc1ccccc1Cl)C1CCCCC1 | -46.1%
COc1ccc(NC(=O)CC(C(=O)O)N2CCCCC2)cc1 (stereo unspecified) | 2.5%
CCOc1ccc(NC(=O)Nc2ccc(NC(C)=O)cc2)cc1 | -22.3%
CN(C)c1ccc(C2CC(=O)C=C(Nc3ccccc3N)C2)cc1 (stereo unspecified) | -11.3%
CCOc1ccc(NC(=O)CN(C)C(=O)CSC(C)C(=O)Nc2cc(C)on2)cc1OCC (stereo unspecified) | 44.5% (active)
O=Cc1cn(CCC(=O)O)nc1-c1cccc2ccccc12 | -38.4%
COc1ccccc1OC(=O)C1CC(=O)N(c2ccc(Cl)cc2)C1 (stereo unspecified) | -7.8%
CC(C)[C@H](NC(=O)[C@@H]1Cc2ccccc2CN1)C(=O)NC1CCCCC1 | -12.1%
O=C(Nc1ccc(Oc2cccc(C(F)(F)F)c2)nc1)c1ccccc1 | 10.3%
Cc1[nH]n(-c2ccccc2)c(=O)c1-c1ccc(Cl)cc1 | -30.5%
O=C(COC(=O)/C=C/C(=O)N1CCN(c2ccccc2)CC1)NC(c1ccccc1)c1ccccc1 | 76.2% (active)
COc1ccc(NC(=O)c2cc([N+](=O)[O-])ccc2N2CCCCC2)cc1 | -27.2%
CC(=O)/C(C#N)=C1\NC(=O)C(Cc2ccccc2Cl)S1 (stereo unspecified) | 14.5%
O=C(NCc1cn2ccccc2n1)c1ccc(Br)o1 | -10.7%
COc1ccc(NC2=NC(=S)N(c3ccccc3C)C23CCCCC3)cc1 | -2.5%
CCN1C(=O)N(CC)C2NC(=S)NC21 (stereo unspecified) | 8.6%
CC(C)Oc1cccc(NC(=O)c2cnccc2C(F)(F)F)c1 | -4.2%
O=C(O)C1CCCN1c1ncccc1[N+](=O)[O-] (stereo unspecified) | -20.8%
COc1ccc(CCNC(=O)c2ccc3c(c2)N(Cc2ccc(C)cc2)CCS3)cc1OC | 8.4%
O=S(=O)(NN1CCOCC1)c1ccc(Cl)s1 | -37.6%
COc1ccc2cc(/C=C3\SC(=S)NC3=O)c(N3CCOCC3)nc2c1 | 71.4% (active)
O=C(CN1CCCCC1)Nc1cccc(Oc2ccccc2)c1 | -5.2%
O=[N+]([O-])c1ccc(Cl)c(CN2CCN(c3ncccn3)CC2)c1 | -27.2%
O=C(c1cccc([N+](=O)[O-])c1)c1ccccn1 | -6.3%

SMILES | inhibition
CC(C)CNC(=S)N1CCC(C(=O)c2ccc(F)cc2)CC1 | 61.7% (active)
COc1ccc(N(CC(=O)Nc2cc([N+](=O)[O-])ccc2C)S(C)(=O)=O)cc1OC | 1.1%
COc1ccc2c(c1OC)C(=O)OC2 | 33.6% (active)
Cc1ccc(SCC(=O)N2N=CCC2c2ccccc2)cc1 (stereo unspecified) | -19.9%
COc1cc(C=Nc2cccc(C)c2)c(O)c([N+](=O)[O-])c1 | -20.1%
Cc1ccc(NC(=O)N(Cc2nc3ccccc3c(=O)[nH]2)Cc2cccs2)cc1 | -2.2%
CCCCC(CC)C(=O)Nc1cc(=O)[nH]c2nc3ccccc3n12 (stereo unspecified) | -1.4%
COCCCNC(=O)CCN1C(=O)COc2ccccc21 | 9.8%
CS(=O)(=O)c1ccc(Cl)c(NC(=O)Cc2c(Cl)cccc2Cl)c1 | 19.7%
Cc1nc2cc(NC(=O)Nc3cccc4ccccc34)ccc2n1C | -27.6%
COc1ccc(OC)c(/C=N\NC(=O)c2ccc(-c3ccccc3)cc2)c1 | -32%
COc1cc2c(cc1OC)C(c1ccc(-c3ccccc3Cl)o1)=NCC2 | 75.2% (active)
Cc1ccc(CN2CCNC(=O)C2CC(=O)NCCCn2cccn2)o1 (stereo unspecified) | -26.6%
Cc1ccc(NC(=O)c2cc3ccccc3o2)cc1S(=O)(=O)N(C)C | -60.5%
Cc1cc(C(F)(F)F)c(C#N)c(SCC(=O)Nc2nc3ccccc3s2)n1 | -5.2%
CSc1ccc(C(=O)C2CCCN(S(=O)(=O)c3c(C)noc3C)C2)cc1 (stereo unspecified) | -19.9%
COc1ccccc1CNCc1cccc(Oc2ccccc2)c1 | -7.9%
COc1ccc(-n2nc(C(=O)NCC(=O)N3CCCC(C)C3)c3ccccc3c2=O)cc1Cl (stereo unspecified) | -22.7%
N#C/C(=C(/O)COC(=O)c1ccccc1O)c1nc2ccccc2s1 | 16.3%
Cc1ccc(C(C(=O)NC2CCCCC2)N(Cc2ccccc2)C(=O)Cc2c[nH]c3ccccc23)o1 (stereo unspecified) | -26.2%
COC(=O)c1c(-c2ccccc2)csc1N1C(=O)Nc2ccccc2N1O | 37.8% (active)
Oc1c(Br)cc(Br)cc1C=Nc1cccnc1 | 67.4% (active)
O=C1CC(N2CCN(c3ccc(O)cc3)CC2)C(=O)N1c1ccc2c(c1)OCO2 (stereo unspecified) | -26.7%
N#C/C(=C(/O)COC(=O)Cc1c[nH]c2ccccc12)c1nc2ccccc2[nH]1 | -14.1%

SMILES | inhibition
Oc1[nH]c2ccccc2c1N=Nc1cccc(Cl)c1 | -10.3%
Cc1nn(-c2ccc(Cl)c(Cl)c2)c(C)c1C(=O)O | -17.4%
COc1ccc(/C=C/c2ccc3cccc(O)c3n2)c(OC)c1OC | 16.5%
O=[N+]([O-])c1cccc(S(=O)(=O)Nc2ccc(S(=O)(=O)N3CCCC3)cc2)c1 | -4%
O=C(c1ccc2ccccc2c1)N1CCCCC1 | 14.9%
Cc1ccc[n+](CC(=O)/C=C2\N(C)c3ccccc3C2(C)C)c1 | 27.4%
Cc1ccc(CNC(=O)CNS(=O)(=O)c2cccc3nsnc23)cc1 | -18.7%
COc1ccc(C(=O)N/C(=C\c2cccc([N+](=O)[O-])c2)C(=O)Nc2cccc(C(=O)O)c2)cc1 | -30.8%
Cc1ccc(C(C#N)c2ccc3c(C(F)(F)F)cc(C(F)(F)F)nc3n2)cc1 (stereo unspecified) | 30%
O=C(Nc1ccccc1)NN(C(=O)CCl)c1ccccc1 | 73.9% (active)
COC(=O)CNC(=O)C(NC(=O)c1ccc(Cl)cc1)C(C)C (stereo unspecified) | 1.3%
CCn1c(SCC(=O)N/N=C/c2ccccc2OCC(=O)O)nnc1-c1ccc(C)cc1 | 2.1%
CC(C)(C)S(=O)(=O)/C(C#N)=N/Nc1ccc(Cl)cc1 | 4.5%
COc1ccc(C2CC(c3cccs3)=NN2S(C)(=O)=O)cc1OC (stereo unspecified) | -25.1%
O=C1N/C(=N/O)S/C1=C/c1cccc([N+](=O)[O-])c1 | -24.9%
O=C(CCCn1cnc2ccccc2c1=O)Nc1ccccc1F | -9.5%
CCOC(=O)C1CCN(C(=O)CCc2c(C)nc3ncnn3c2C)CC1 | 2.5%
O=C1c2ccccc2-c2onc3ccc(Oc4ccccc4)c1c23 | 86.3% (active)
O=S(=O)(c1cccs1)N1CCN(S(=O)(=O)c2cccs2)CC1 | -16.1%
CSc1ccc(OC2CCCCC2NS(=O)(=O)c2ccc(Cl)cc2)cc1 (stereo unspecified) | 8.3%
c1ccc2c(c1)N1CCCN=C1N2CCN1CCCCC1 | -32.5%
O=C(OCc1nc2ccccc2s1)c1ccc([N+](=O)[O-])o1 | -43.7%
COc1ccc(S(=O)(=O)Nc2nc3ccccc3nc2Nc2ccc3c(c2)OCO3)cc1 | 7%
C=CC[n+]1c(-c2ccc(C)cc2)csc1Nc1c(C)n(C)n(-c2ccccc2)c1=O | 8.4%

SMILES | inhibition
CC(C)[C@@H]1COC(c2cccc(C3=N[C@H](C(C)C)CO3)c2)=N1 | -29%
Cc1cc(CNC(=O)c2cccc([N+](=O)[O-])c2)c2ccccc2n1 | 47.9% (active)
COc1ccc(C2NC(=O)CCC2[N+](=O)[O-])cc1 (stereo unspecified) | -17.7%
Cc1c(C)n(CC(O)CN(CCO)CCO)c2ccccc12 (stereo unspecified) | -21.9%
CC(C)(C)OC(=O)N1CCOCCOCCN(C(=O)OC(C)(C)C)CCOCCOCC1 | 4.4%
N#Cc1ccc(C(=O)NCC2CCCCC2)cc1 | 0.9%
CC(C)N=c1scc(-c2cccs2)n1/N=C/c1ccc(O)c(O)c1O | 54.6%
Cc1nnc(Nc2ccc(Cl)cc2)n(N)c1=O | -7%
O=[N+]([O-])c1ccc(-c2c(O)c3ccccc3c3nc4ccccc4nc23)cc1 | 87.7% (active)
C/C(=N\NC(=O)c1nnn(-c2nonc2N)c1CSc1ccccc1)c1cccnc1 | -4.5%
O=C1c2cccnc2C(=O)N1c1cccc(-c2nc3ccccc3o2)c1 | -23.4%
COC(=O)c1ccc(-n2cncn2)c([N+](=O)[O-])c1 | -23.5%
COc1ccc(C2N3CC4(C)CN2CC(C)(C3)C4=O)cc1OC (stereo unspecified) | -7.8%
CC(C)CCOc1ccc(Cl)cc1CN1CCOCC1 | -26.5%
Cc1c(C(=O)Nc2ccc3c(c2)OCO3)sc2nc(-c3ccccc3)cn12 | -35.7%
O=C(Cc1ccccc1)NCC(=O)N1CCN(c2ccccc2)CC1 | -14.1%
COc1cc(C(=O)OCC(=O)Nc2cc(C)on2)ccc1OCc1ccccc1Cl | -69.5%
OCC1(CCOc2ccccc2)CCN(CC2=Cc3cc(Cl)ccc3OC2)CC1 | -37.6%
O=C(CCl)Nc1ccc(N=Nc2ccccc2)cc1 | 107% (active)
Cc1ccccc1C(=O)Nc1ccnn1C1CCN(C2CCSCC2)CC1 | -16.1%
CCSC1=C(C#N)C2(CCCCC2)C(C#N)C(=O)N1 (stereo unspecified) | -3.2%
Cc1nnc(SCc2cn3ccsc3n2)n(N)c1=O | 8.4%
C(=N\Nc1nc2ccccc2[nH]1)/c1ccncc1 | -22%
Cc1ccccc1CN1CCC(Oc2ccc(C(=O)NCc3ccccn3)cc2)CC1 | 17%
